Experimental data from PubChem BioAssay (Tox21).
A number with no mark means an inactive call. Inconclusive results are not listed. Entries that show only a call come without a potency. Active and inactive are the calls of the source. Unless noted, calls come from the whole dose curve; as a rule, active = well fitted curve in the direction sought with a large enough effect in the repeat runs; inconclusive = weak or mixed curves; inactive = no such curve, though single readings can be large; an effect the other way counts as inactive or inconclusive.

Key:
[1] = qHTS assay to identify small molecule agonists of the estrogen receptor alpha (ER-alpha) signaling pathway in the presence of an antagonist - cell viability counter screen (AID 1259386);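 note: series mostly up to about 92 µM; cells exposed to compounds for 22 h at 37 °C before the viability read; nearly all actives have a fitted effect of over 30% in size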
Procedure, shortened: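 Viability counter screen using VM7Luc4E2 (full-length ER-alpha, four ERE-luciferase). The cells were treated with compounds alongside ICI-182,780 10.0nM for 22hr, and live-cell protease fluorescence was quantified with CellTiter-Fluor.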

[2] = target: Progesterone receptor (Homo sapiens) (UniProt P06401); assay: qHTS assay to identify small molecule agonists of the progesterone receptor (PR) signaling pathway (AID 1346784; calls by dose curve; note: nearly all actives have a fitted effect of over 30% in size)
Procedure, shortened: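 Cells (PR-UAS-bla HEK 293T, GripTite) were plated in assay medium containing 2% charcoal-stripped FBS and incubated 6 hr. Test compounds in DMSO were added for 16 hr at 37C. FRET substrate was then loaded for 2 hr at room temperature before fluorescence reading.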

[3] = target: Progesterone receptor (Homo sapiens) (UniProt P06401); assay: qHTS assay to identify small molecule antagonists of the progesterone receptor (PR) signaling pathway (AID 1346795; active = well fitted inhibition curve with a large enough effect in the signal ratio in the repeat runs, not every such curve was filed as active; the % refers to the signal ratio; note: potency is the fitted concentration of half-maximal effect)
Procedure, shortened: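 Antagonist mode: compounds tested against 1 nM (final) promegestone stimulation in HEK293T cells expressing PR-UAS-bla reporter, 16 hr at 37C, 5% CO2; beta-lactamase activity detected via B/G FRET substrate after 2 hr at room temperature.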

[4] = qHTS assay to identify small molecule antagonists of the progesterone receptor (PR) signaling pathway - cell viability counter screen (AID 1346798); note: series mostly up to about 92 µM; nearly all actives have a fitted effect of over 50% in size
Procedure, shortened: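 Counter screen for cytotoxicity: viability of PR-UAS-bla HEK293T cells was measured with CellTiter-Glo luminescence following 16 hr compound exposure in the presence of R5020.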

[5] = qHTS assay to identify small molecule antagonists of the TGF-beta/Smad signaling pathway - cell viability counter screen (AID 1346824); note: nearly all actives have a fitted effect of over 50% in size
Procedure, shortened: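 SBE-bla HEK 293T cells were plated overnight at 37 C, then given compounds in DMSO plus TGF-beta1 (added as 0.25 ng/mL solution) for 5 hr. After the bla read, CellTiter-Glo was added to the same wells and luminescence read after 30 min at room temperature.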

[6] = qHTS assay to identify small molecule agonists of the TGF-beta/Smad signaling pathway - cell viability counter screen (AID 1346829); note: top concentration of the series differs between compounds; nearly all actives have a fitted effect of over 45% in size
Procedure, shortened: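 Here the cytotoxicity of library compounds is measured in SBE-bla HEK 293T cells treated for 5 hr, using CellTiter-Glo added to wells already read for the beta-lactamase reporter.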

[7] = qHTS assay to identify small molecule agonists of the TGF-beta/Smad signaling pathway (AID 1346859; active = well fitted activation curve with a large enough effect in the signal ratio in the repeat runs, not every such curve was filed as active; the % refers to the signal ratio; note: series mostly up to about 77 µM)
Procedure, shortened: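 Reporter line: HEK 293T with stably integrated SBE-controlled beta-lactamase. Compound exposure lasts 5 hr at 37 C and 5% CO2; substrate loading follows for 2 hr at room temperature, with emission read at 460 and 530 nm.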

[8] = target: Thyrotropin-releasing hormone receptor (Homo sapiens) (UniProt P34981); assay: qHTS assay to identify small molecule antagonists of the thyrotropin-releasing hormone receptor (TRHR) signaling pathway (AID 1346877; active = well fitted inhibition curve with a large enough effect in the repeat runs, not every such curve was filed as active; note: series mostly up to about 51 µM)
Procedure, shortened: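 Following an 18 h incubation at 37 °C and a 2 h calcium dye load, TRHR-HEK293 cells were exposed to compound (5 min, room temperature) and challenged with TRH, 1 nM final.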

[9] = target: Thyrotropin-releasing hormone receptor (Homo sapiens) (UniProt P34981); assay: qHTS assay to identify small molecule agonists of the thyrotropin-releasing hormone receptor (TRHR) signaling pathway (AID 1346891; calls by dose curve;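 note: HEK293 cells expressing TRHR with calcium dye readout; series mostly up to about 58 µM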)
Procedure, shortened: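 Cells: TRHR-Hek293, seeded and incubated 18 h. Dye loading: 2 h at 37 °C. Compound added from DMSO stock by pin tool. Read-out: kinetic calcium fluorescence over 3 min.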

[10] = Human pregnane X receptor (PXR) small molecule agonists, qHTS cell viability counter screen (AID 1346977); note: nearly all actives have a fitted effect of over 50% in size
Procedure, shortened: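 Cytotoxicity counter screen run in the same wells as the PXR luciferase assay, using PXR-Luc HepG2 cells in charcoal-stripped serum medium. Viability: CellTiter-Fluor fluorescence after 24hr compound treatment.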

[11] = Caspase-3/7 induction in HepG2 cells by small molecules, qHTS assay (AID 1346978); note: nearly all actives have a fitted effect of over 15% in size
Procedure, shortened: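 Wild-type HepG2 cells (2,000/well) were settled 5 h at 37 C, 5% CO2, then exposed to compounds in DMSO for 17 h. Caspase-3/7 activity was read by luminescence 30 min after adding Caspase-Glo 3/7 reagent at room temperature.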

[12] = Caspase-3/7 induction in CHO-K1 cells by small molecules, qHTS cell viability counter screen (AID 1346979); note: nearly all actives have a fitted effect of over 35% in size
Procedure, shortened: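 Cytotoxicity counter screen run in parallel with the caspase-3/7 assay: CHO-K1 cells, 16hr compound treatment at 37C, then CellTiter-Fluor for 1hr before fluorescence reading.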

[13] = Caspase-3/7 induction in CHO-K1 cells by small molecules, qHTS assay (AID 1346980); note: nearly all actives have a fitted effect of over 15% in size
Procedure, shortened: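 Wild-type cells were seeded at 1,500 per well and settled 5 hr at 37 C, 5% CO2, then exposed to DMSO-dissolved compounds for 17 hr. Caspase-Glo 3/7 reagent was added, and luminescence was read after 30min at room temperature.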

[14] = Caspase-3/7 induction in HepG2 cells by small molecules, qHTS cell viability counter screen (AID 1346981); note: series mostly up to about 92 µM; nearly all actives have a fitted effect of over 30% in size
Procedure, shortened: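 Viability determined by CellTiter-Fluor fluorescence in HepG2 wells also used for the luminescent Caspase-Glo 3/7 read. Compounds were present for 16 hr at 37 C, 5% CO2 before reagent addition.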

[15] = target: Nuclear receptor subfamily 1 group I member 2 (Homo sapiens) (UniProt O75469); assay: Human pregnane X receptor (PXR) small molecule agonists, qHTS assay (AID 1346982); note: nearly all actives have a fitted effect of over 35% in size; note: potency is the fitted concentration of half-maximal effect
Procedure, shortened: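 Compound-induced hPXR transactivation of a CYP3A4 luciferase reporter was scored in HepG2 PXR-Luc cells over 24 hr at 37 C, 5% CO2, by luminescence.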

[16] = target: Acetylcholinesterase (Homo sapiens) (UniProt P22303); assay: Acetylcholinesterase (AChE) small molecule antagonists: colormetric cell-based qHTS assay (AID 1347395; calls by dose curve; note: nearly all actives have a fitted effect of over 30% in size)
Procedure, shortened: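 Cells (SH-SY5Y, 2,000 per well) are seeded and left overnight at 37 C. Compound is added for 30 min, then DTNB and acetylthiocholine for a further 90 min at 37 C before absorbance-based thiocholine detection.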

[17] = qHTS assay to identify small molecule agonists of the progesterone receptor (PR) signaling pathway - cell viability counter screen (AID 1346799; calls by dose curve; note: nearly all actives have a fitted effect of over 45% in size)
Procedure, shortened: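 Cells (PR-UAS-bla HEK293T) are plated at 3,000/well in 2% charcoal-stripped FBS medium, rested 6 hr, dosed and incubated 16 hr at 37C. CellTiter-Glo is then added and luminescence measured after 30 min at room temperature.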

Chain of Acetylcholinesterase (Homo sapiens) (P22303 whole entry, looked up): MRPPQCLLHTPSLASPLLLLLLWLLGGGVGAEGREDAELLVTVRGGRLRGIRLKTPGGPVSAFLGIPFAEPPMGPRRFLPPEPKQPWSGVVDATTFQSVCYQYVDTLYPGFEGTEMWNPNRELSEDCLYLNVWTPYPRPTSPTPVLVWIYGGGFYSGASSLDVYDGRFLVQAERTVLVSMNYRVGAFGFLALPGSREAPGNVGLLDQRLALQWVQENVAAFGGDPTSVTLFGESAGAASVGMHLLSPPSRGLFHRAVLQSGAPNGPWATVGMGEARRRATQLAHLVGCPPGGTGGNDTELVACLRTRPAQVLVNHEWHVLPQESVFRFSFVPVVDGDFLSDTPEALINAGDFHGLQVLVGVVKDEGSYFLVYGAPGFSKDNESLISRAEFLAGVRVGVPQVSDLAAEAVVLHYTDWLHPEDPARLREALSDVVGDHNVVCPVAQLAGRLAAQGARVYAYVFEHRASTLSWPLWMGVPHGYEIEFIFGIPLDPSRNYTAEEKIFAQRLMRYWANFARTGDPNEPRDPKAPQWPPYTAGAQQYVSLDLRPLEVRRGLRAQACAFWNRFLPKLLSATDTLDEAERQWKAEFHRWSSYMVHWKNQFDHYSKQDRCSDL
Chain of Nuclear receptor subfamily 1 group I member 2 (Homo sapiens) (O75469 whole entry, looked up): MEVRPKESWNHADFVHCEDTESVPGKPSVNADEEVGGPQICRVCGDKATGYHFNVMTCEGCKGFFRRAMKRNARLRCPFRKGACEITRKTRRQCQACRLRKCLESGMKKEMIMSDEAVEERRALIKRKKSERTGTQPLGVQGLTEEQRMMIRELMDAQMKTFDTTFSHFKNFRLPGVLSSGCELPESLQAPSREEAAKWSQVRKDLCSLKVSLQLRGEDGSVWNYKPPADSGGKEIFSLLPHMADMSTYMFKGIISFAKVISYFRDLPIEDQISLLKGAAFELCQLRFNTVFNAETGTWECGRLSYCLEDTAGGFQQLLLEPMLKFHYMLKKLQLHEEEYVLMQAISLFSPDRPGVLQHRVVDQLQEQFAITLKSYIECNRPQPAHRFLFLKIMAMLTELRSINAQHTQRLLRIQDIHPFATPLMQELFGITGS
Chain of Progesterone receptor (Homo sapiens) (P06401 whole entry, looked up): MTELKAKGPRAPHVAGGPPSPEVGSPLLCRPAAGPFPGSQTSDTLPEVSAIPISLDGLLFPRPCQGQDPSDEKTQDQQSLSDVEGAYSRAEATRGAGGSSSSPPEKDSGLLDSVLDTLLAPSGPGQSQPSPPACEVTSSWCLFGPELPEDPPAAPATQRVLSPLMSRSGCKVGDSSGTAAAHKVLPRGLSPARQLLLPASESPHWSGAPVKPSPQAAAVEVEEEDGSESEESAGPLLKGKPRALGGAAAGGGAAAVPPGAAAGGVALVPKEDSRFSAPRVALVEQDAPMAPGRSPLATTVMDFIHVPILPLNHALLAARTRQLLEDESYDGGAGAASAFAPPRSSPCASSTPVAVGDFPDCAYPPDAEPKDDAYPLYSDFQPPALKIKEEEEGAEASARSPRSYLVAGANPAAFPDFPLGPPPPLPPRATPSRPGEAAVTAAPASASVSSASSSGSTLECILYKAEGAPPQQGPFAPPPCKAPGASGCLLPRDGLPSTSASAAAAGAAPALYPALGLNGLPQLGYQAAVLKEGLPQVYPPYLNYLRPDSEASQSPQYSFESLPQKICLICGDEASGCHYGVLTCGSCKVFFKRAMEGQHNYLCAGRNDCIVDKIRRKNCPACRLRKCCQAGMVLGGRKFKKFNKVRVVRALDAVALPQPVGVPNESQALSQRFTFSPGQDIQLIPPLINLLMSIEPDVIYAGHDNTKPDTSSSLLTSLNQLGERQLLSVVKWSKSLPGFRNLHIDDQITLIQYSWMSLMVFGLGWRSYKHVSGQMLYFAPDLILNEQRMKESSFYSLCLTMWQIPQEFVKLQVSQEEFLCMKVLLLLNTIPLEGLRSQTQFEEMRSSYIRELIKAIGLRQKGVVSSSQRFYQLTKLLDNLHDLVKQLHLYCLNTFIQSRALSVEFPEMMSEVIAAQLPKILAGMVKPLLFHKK
Chain of Thyrotropin-releasing hormone receptor (Homo sapiens) (P34981 whole entry, looked up): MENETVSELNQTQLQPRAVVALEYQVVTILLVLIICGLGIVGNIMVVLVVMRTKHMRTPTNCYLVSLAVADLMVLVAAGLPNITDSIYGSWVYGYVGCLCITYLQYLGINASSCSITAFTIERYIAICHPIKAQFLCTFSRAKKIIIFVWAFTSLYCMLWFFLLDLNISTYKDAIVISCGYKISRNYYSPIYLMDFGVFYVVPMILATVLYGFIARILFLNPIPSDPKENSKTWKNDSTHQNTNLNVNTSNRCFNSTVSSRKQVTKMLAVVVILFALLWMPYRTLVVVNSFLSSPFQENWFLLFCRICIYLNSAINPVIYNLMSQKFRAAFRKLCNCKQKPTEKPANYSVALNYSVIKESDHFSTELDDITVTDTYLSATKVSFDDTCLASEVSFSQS

| Compound | Potency [1] | Potency [2] | Potency [3] | Potency [4] | Potency [5] | outcome [6] | outcome [7] | outcome [8] | outcome [9] | Potency [10] | Potency [11] | Potency [12] | Potency [13] | Potency [14] | Potency [15] | Potency [16] | Potency [17] |
| --- | --- | --- | --- | --- | --- | --- | --- | --- | --- | --- | --- | --- | --- | --- | --- | --- | --- |
| O=[N+]([O-])c1ccc(CBr)cc1 | inactive | inactive | inactive | inactive | inactive | inactive | inactive | inactive | inactive | inactive | inactive | inactive | inactive | inactive | inactive | inactive |  |
| CNCC(=O)c1ccc(O)c(O)c1 | inactive | inactive | inactive | inactive |  | inactive | inactive | inactive | inactive | inactive |  | inactive | inactive | inactive | inactive | inactive | inactive |
| CCOC(=O)N(C)C(=O)CSP(=S)(OCC)OCC | inactive | inactive | inactive | inactive |  | inactive | inactive |  |  | inactive | inactive | inactive | inactive | inactive | 30.6 µM (active) |  | inactive |
| ClC(Cl)Br | inactive | inactive | inactive | inactive |  | inactive | inactive | inactive | inactive |  | inactive | inactive | inactive | inactive | inactive | inactive | inactive |
| OC(c1ccc(F)cc1)(c1cncnc1)c1ccccc1Cl (centres undefined) | inactive | inactive | 48.6 µM (active) | inactive |  | inactive | inactive | inactive | inactive |  | inactive | inactive | inactive | inactive | 30.6 µM (active) | inactive | inactive |
| O=c1oc2ccccc2c(O)c1C1CCCc2ccccc21 (centres undefined) | inactive | inactive | inactive | inactive | inactive | inactive | inactive | inactive | inactive | inactive | inactive | inactive | inactive | inactive |  | inactive |  |
| CC(C)COP(=O)(OCC(C)C)OCC(C)C | inactive | inactive | inactive | inactive |  | inactive | inactive | inactive | inactive | inactive | inactive | inactive | inactive | inactive | inactive | inactive | inactive |
| c1coc(-c2nc3ccccc3[nH]2)c1 | inactive | inactive | inactive |  | inactive | inactive | inactive | inactive | inactive | inactive | inactive | inactive | inactive | inactive | 3.44 µM (active) |  | inactive |
| COc1cc(C[C@@H](C)N)c(OC)cc1C | inactive | inactive | inactive | inactive | inactive | inactive | inactive | inactive | inactive |  | inactive | inactive | inactive | inactive | inactive | inactive |  |
| O=NN1CCN(N=O)CC1 | inactive | inactive | inactive | inactive |  | inactive | inactive | inactive | inactive |  | inactive | inactive | inactive | inactive | inactive | inactive | inactive |
| CNC(=O)Oc1ccc(N(C)C)c(C)c1 | inactive | inactive | inactive | inactive |  | inactive | inactive | inactive | inactive |  | inactive | inactive | inactive | inactive |  |  | inactive |
| [Cl][Sn]([Cl])([Cl])[Cl] | inactive | inactive | inactive |  | inactive | inactive | inactive | inactive | inactive | inactive | inactive | inactive | inactive | inactive | inactive |  | inactive |
| CCSC(=O)N(CC)C1CCCCC1 | inactive | inactive | inactive | inactive |  | inactive | inactive | inactive | inactive | inactive |  | inactive | inactive | inactive | inactive | inactive | inactive |
| O=C1OC(=O)C2C1C1(Cl)C(Cl)=C(Cl)C2(Cl)C1(Cl)Cl (centres undefined) | inactive | inactive | inactive |  | inactive | inactive | inactive | inactive | inactive | inactive | inactive | inactive | inactive | inactive | inactive | inactive | inactive |
